Results published in PubChem BioAssay (NCI).
The panel holds about 83,000 compounds, 20% with a hit somewhere; the sample as a whole holds those more often.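 Negative percent growth values reflect cell death: -40 means 40% of the cells present at the start died, and -100 means all died.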 A number with no mark means an inactive call. Activity calls are given as the source filed them. The calls were made as follows: active = growth percent below 10; inactive = the rest.

Tested on: HOP-92 NSCLC
Assay: NCI-60 one-dose screen, 48 h (100 = growth as untreated, 0 = no growth, -100 = all killed)
Conditions: 10 µM unless noted

Row | SMILES | growth
1 | C[C@]12C[C@@H](CO)[C@H](O)C[C@@H]1CC[C@@H]1[C@@H]2CC[C@]2(C)[C@@H](O)CC[C@@H]12 | 87.3%
2 | [Cl][Hg][c]1cc[c]([Hg][Cl])o1 | -29.1% (active)
3 | NC(=S)c1cn(C2OC(CO)C(O)C2O)c2ncnc(N)c12 (centres undefined) | -4.97% (active)
4 | COC(=O)CC[C@H](Cc1ccccc1)NC(=O)c1csc([C@@H](C[C@H](C(C)C)N(C)C(=O)[C@@H](NC(=O)[C@H]2CCCCN2C)C(C)C)OC(C)=O)n1 | -1.54% (active)

Tested on: NCI-H522 lung
Assay: as above
Conditions: 10 µM unless noted

Row | SMILES | growth
5 | O=C(CCl)c1ccc([N+](=O)[O-])o1 | -56.7% (active)
6 | CCCCCSC1C2C(=O)C(Br)=CC13CCNc1c(O)c4c5c(c13)=[N+]2CCC=5C=N4 (centres undefined) | -64.4% (active)
7 | COc1ccc(C/C(C)=C(\c2ccc(OCCN3CCOCC3)cc2)c2ccc(OC(=O)Cc3ccccc3)cc2)cc1 | -87.6% (active)
8 | Cn1cc(-c2csc(-c3cn(CCCCN4CCCCC4)c4ccc(F)cc34)n2)c2cccnc21 | 86.2%
9 | COc1ccc2c(c1)c(-c1nc(-c3cn(C)c4ncccc34)cs1)cn2CCCCN1CCCCC1 | -61.7% (active)
10 | C[n+]1c(/C=C/c2ccc(N(CCCl)CCCl)cc2)sc2ccccc21 | 16.4%
11 | C=CC[Se]C(=O)c1ccccc1OC(C)=O | 47.1%
12 | CC(=O)OC1CCC2C3CCC4=C/C(=N/OC(=O)c5ccc(N(CCCl)CCCl)cc5)CCC4(C)C3CC(C)C12 (centres undefined) | 79.2%
13 | CCCCCCCC[n+]1ccc2ccccc2c1 | 29.8%
14 | Cn1cccc1C1CC(=O)N(CCC[Se]C#N)C1=O (centres undefined) | 23.5%
15 | C[Se]C(=O)c1ccccc1OC(C)=O | 63.8%
16 | O=C1Nc2ccccc2C2c3cccn3-c3ccccc3CN12 (centres undefined) | -7.83% (active)
17 | CCOC(=O)[C@@H](C)C[C@H](Cc1ccccc1)NC(=O)c1csc([C@@H](C[C@H](C(C)C)N(C)C(=O)[C@H](CCC(C)C)NC(=O)[C@H]2CCCCN2C)OC(C)=O)n1 | -27% (active)
18 | COC(=O)[C@H](C[C@H](Cc1ccccc1)NC(=O)c1csc([C@@H](C[C@H](C(C)C)N(C)C(=O)[C@@H](NC(=O)[C@H]2CCCCN2C)C(C)C)OC(C)=O)n1)NC(=O)OCc1ccccc1 | -30.4% [8.5 µM] (active)
19 | CC1(C)N=C(N)N=C(N)N1c1ccc(OCCCNC(=O)Nc2ccc(S(=O)(=O)F)cc2)c(Cl)c1 | 21.5%
20 | O=C(CN1CCN(C(=O)c2ccco2)CC1)Nc1ccc(Cl)cc1C(=O)c1ccccc1Cl | 67.7%
21 | Cc1cc(N(CCCl)CCCl)ccc1C=Nc1ccccc1-c1ccccc1 | 99.5%
22 | Cn1cc(-c2csc(-c3cn(CCN4CCOCC4)c4ccccc34)n2)c2cccnc21 | 40.6%
23 | CCOC(=O)[C@@H](C)C[C@H](Cc1ccccc1)NC(=O)c1csc([C@@H](C[C@H](C(C)C)N(C)C(=O)[C@H](CC)NC(=O)[C@H]2CCCCN2C)OC(C)=O)n1 | -22.8% (active)
24 | ClC1=C(Cl)C(Cl)(C2(Cl)C(Cl)=C(Cl)C(Cl)=C2Cl)C(Cl)=C1Cl | -68.2% (active)
25 | O=C([O][Hg][CH2]C1OCCOC1[CH2][Hg][O]C(=O)c1ccccc1)c1ccccc1 (centres undefined) | -64.1% (active)
26 | COc1ccc([As]=[As]c2ccc(OC)c(NCS(=O)(=O)O)c2)cc1NCS(=O)(=O)O (centres undefined) | -32.9% (active)
27 | [Cl][Hg][n]1c(-c2ccco2)nc2ccccc21 | 85.7%
28 | CCC[CH2][Sn]([CH2]CCC)([CH2]CCC)[O]c1ccc(Cl)cc1Cl | -90.1% (active)
29 | NC(CCl)CCl | 100%
30 | CN1CCC(c2c[nH]c3ccccc23)C1 (centres undefined) | 79.5%
31 | CCCCCCCCCCCCCCCCCC1OC[C@@H](COC(=O)O[C@@H](C(=O)O[C@H]2C[C@@]3(O)[C@@H](OC(=O)c4ccccc4)[C@@H]4[C@]5(OC(C)=O)CO[C@@H]5C[C@H](O)[C@@]4(C)C(=O)[C@H](OC(C)=O)C(=C2C)C3(C)C)[C@@H](NC(=O)c2ccccc2)c2ccccc2)O1 (some centres undefined) | 57.6%
32 | CC1=C([Te]c2ccc(O)cc2)C(=O)c2ccccc2C1=O | 0.775% (active)
33 | O=C1NC(=O)C(=Cc2cn(CCCCCCn3c4ccccc4c(=O)c4ccccc43)c3ccccc23)C(=O)N1 | 73.3%
34 | CC(C)OC(=O)[C@H](C)NP(=O)(Oc1ccccc1)C1CCCN(O)C1=O (some centres undefined) | 97.6%
